Results on 9 compounds are retold here after PubChem BioAssay (NCI).

SMILES strings stand for the structures. Compounds without any hit were thinned out: in the full panel of roughly 79,000, 15% have a hit. Unmarked numbers belong to inactive results. The source made the active and inactive calls. No stated cut-off is given here; in the data, active means growth inhibition above about 70%; inactive means the rest.

Assay [1] in a line: NCI Yeast Anticancer Drug Screen. Data for the rad50 strain (AID 155).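 Further: 0% = growth of vehicle-only cultures of the same strain.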 The conditions noted are these: S. cerevisiae rad50 strain growth inhibition, active compounds read high. The method, boiled down:
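Genetically altered yeast (DNA repair pathway); compound treatment; growth inhibition vs vehicle ctrl.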

Assay [2] is described as follows: NCI Yeast Anticancer Drug Screen. Data for the mec2-1 strain (AID 157). The settings on record: S. cerevisiae mec2-1 strain, active compounds read high. The method, boiled down:
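Strain: mec2-1 (DNA repair/cell cycle alteration). Compound exposure, then growth measured; inhibition expressed relative to vehicle.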

Assay [3] is described as follows: NCI Yeast Anticancer Drug Screen. Data for the sgs1 mgt1 strain (AID 161).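 Further: 0% = growth of cultures given vehicle only.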 The settings on record: S. cerevisiae sgs1 mgt1 strain, active compounds read high. The method, boiled down: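 Test agents were incubated with a DNA-repair-mutant yeast strain. Growth was then read and compared against vehicle-treated controls.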
Assay [4] is described as follows: NCI Yeast Anticancer Drug Screen. Data for the cln2 rad14 strain (AID 165).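 Further: 0% = growth equal to vehicle treated cultures.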 The settings on record: S. cerevisiae cln2 rad14 strain, active compounds read high. Summed up:
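Compounds are applied to the cln2 rad14 yeast strain, and growth is then compared with that of vehicle-treated cultures to give inhibition.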

The nature of assay [5]: NCI Yeast Anticancer Drug Screen. Data for the bub3 strain (AID 167). The settings on record: S. cerevisiae bub3 mutant strain, active compounds read high. Summed up:
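Yeast carrying a defined mutation is treated with each compound, and growth is compared with that of vehicle-exposed cells to give inhibition.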

Assay [6] can be described thus: NCI Yeast Anticancer Drug Screen. Data for the mlh1 rad18 strain (AID 175). The conditions noted are these: S. cerevisiae mlh1 rad18 strain growth inhibition, active compounds read high. The method, boiled down: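 Read-out is yeast growth inhibition, calculated against vehicle-only controls. The compound was applied to a strain engineered with DNA damage repair alterations.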

Where [7] appears, read: at 5.0 µM (retest, dose inferred, filed as 0.5).
The mark [8] stands for this setting: at 50.0 µM (retest, dose inferred, filed as 5.0).

Regarding `CCN1C(C)N1P(=S)(OC1CC(C)(C)N(O)C(C)(C)C1)OC1CC(C)(C)N(O)C(C)(C)C1` (configuration not stated), the growth inhibition in assay [1] (setting [7]) was -2%; in assay [1] (setting [8]) it was 3%; in assay [1] (at 50.0 µM), 45.9%; in assay [2] (setting [7]), -6%; in assay [2] (setting [8]) it was 6%; in assay [2] (at 50.0 µM), 91.3% (active). The growth inhibition in assay [3] (setting [7]) was -3%; in assay [3] (setting [8]), 1%; in assay [3] (at 50.0 µM) it was 32.2%; in assay [4] (setting [7]), -3%; in assay [4] (setting [8]), 4%; in assay [4] (at 50.0 µM), 90.3% (active). The growth inhibition is -5% in assay [5] (setting [7]); 5% in assay [5] (setting [8]); 98.1% (active) in assay [5] (at 50.0 µM); -5% in assay [6] (setting [7]); 12% in assay [6] (setting [8]); 14.6% in assay [6] (at 50.0 µM).
On to `C[C@]12C/C(=C/O)C(=O)C(O)=C1CC[C@@H]1C2CC[C@@]2(C)C1CC[C@@H]2O` (some centres not stated), for which the growth inhibition in assay [1] (setting [7]) was 6%; in assay [1] (setting [8]), 56%; in assay [1] (at 50.0 µM), 78.9% (active); in assay [2] (setting [7]) it was 5%; in assay [2] (setting [8]), 33%; in assay [2] (at 50.0 µM), 59.4%. The growth inhibition in assay [3] (setting [7]) was 4%; in assay [3] (setting [8]) it was 70% (active); in assay [3] (at 50.0 µM), 52.2%; in assay [4] (setting [7]), 6%; in assay [4] (setting [8]), 52%; in assay [4] (at 50.0 µM), 62.2%. The growth inhibition in assay [5] (setting [7]) was -39%; in assay [5] (setting [8]) it was 81% (active); in assay [5] (at 50.0 µM), 79.4% (active); in assay [6] (setting [7]) it was 8%; in assay [6] (setting [8]), 74% (active); in assay [6] (at 50.0 µM) it was 89.2% (active).
In the case of `C[N+](C)(C)CC1CCCC(C[N+](C)(C)C)C1O` (configuration not stated), the growth inhibition was 2% in assay [1] (setting [7]); 65% in assay [1] (setting [8]); 92.3% (active) in assay [1] (at 50.0 µM); -3% in assay [2] (setting [7]); 46% in assay [2] (setting [8]); 43.4% in assay [2] (at 50.0 µM). Besides, the growth inhibition is 0% in assay [3] (setting [7]); 81% (active) in assay [3] (setting [8]); 76% (active) in assay [3] (at 50.0 µM); -5% in assay [4] (setting [7]); 39% in assay [4] (setting [8]); 6.5% in assay [4] (at 50.0 µM). Further, the growth inhibition was -4% in assay [5] (setting [7]); 70% (active) in assay [5] (setting [8]); 67.7% in assay [5] (at 50.0 µM); 0% in assay [6] (setting [7]); 80% (active) in assay [6] (setting [8]); 95.2% (active) in assay [6] (at 50.0 µM).
Turning to `O=[N+]([O-])c1ccc(Br)c([N+](=O)[O-])c1`, the growth inhibition in assay [1] (setting [7]) is 83% (active); in assay [1] (setting [8]) it was 98% (active); in assay [1] (at 50.0 µM), 99% (active); in assay [2] (setting [7]), 7%; in assay [2] (setting [8]) it was 99% (active); in assay [2] (at 50.0 µM), 99.4% (active). For the same compound, the growth inhibition was 8% in assay [3] (setting [7]); 98% (active) in assay [3] (setting [8]); 99.2% (active) in assay [3] (at 50.0 µM); -6% in assay [4] (setting [7]); 98% (active) in assay [4] (setting [8]); 98.3% (active) in assay [4] (at 50.0 µM). The growth inhibition in assay [5] (setting [7]) was -15%; in assay [5] (setting [8]) it was 98% (active); in assay [5] (at 50.0 µM) it was 98.9% (active); in assay [6] (setting [7]), 17%; in assay [6] (setting [8]), 98% (active); in assay [6] (at 50.0 µM), 99.2% (active).
Take `COC(=O)c1ccc([As]=O)cc1N` (configuration not stated): the growth inhibition was 2% in assay [1] (setting [7]); 6% in assay [1] (setting [8]); 98.7% (active) in assay [1] (at 50.0 µM); 1% in assay [2] (setting [7]); 4% in assay [2] (setting [8]); 99.5% (active) in assay [2] (at 50.0 µM). Also, the growth inhibition in assay [3] (setting [7]) was -1%; in assay [3] (setting [8]), 4%; in assay [3] (at 50.0 µM) it was 99.3% (active); in assay [4] (setting [7]) it was -2%; in assay [4] (setting [8]), -6%; in assay [4] (at 50.0 µM) it was 98.5% (active). Moreover, the growth inhibition in assay [5] (setting [7]) was 3%; in assay [5] (setting [8]) it was 2%; in assay [5] (at 50.0 µM), 98.8% (active); in assay [6] (setting [7]), 2%; in assay [6] (setting [8]), 7%; in assay [6] (at 50.0 µM), 99% (active).
As to `CC(=O)[O-].O=[N+]([O-])c1ccc([O-])c(C=NCCN=Cc2cc([N+](=O)[O-])ccc2[O-])c1.[Mn+3]`, the growth inhibition in assay [1] (setting [7]) was 15%; in assay [1] (setting [8]), 96% (active); in assay [1] (at 50.0 µM) it was 91.8% (active); in assay [2] (setting [7]), -2%; in assay [2] (setting [8]), 98% (active); in assay [2] (at 50.0 µM), 79.2% (active). Moreover, the growth inhibition in assay [3] (setting [7]) was 10%; in assay [3] (setting [8]), 93% (active); in assay [3] (at 50.0 µM), 91.6% (active); in assay [4] (setting [7]), 19%; in assay [4] (setting [8]), 95% (active); in assay [4] (at 50.0 µM), 48.2%. In addition, the growth inhibition is 1% in assay [5] (setting [7]); 94% (active) in assay [5] (setting [8]); 88.5% (active) in assay [5] (at 50.0 µM); 12% in assay [6] (setting [7]); 97% (active) in assay [6] (setting [8]); 93.3% (active) in assay [6] (at 50.0 µM).
As for `Nc1ccccc1C(=O)c1ccccc1`, the growth inhibition in assay [1] (setting [7]) is 4%; in assay [1] (setting [8]), 8%; in assay [1] (at 50.0 µM) it was 76.2% (active); in assay [2] (setting [7]), 1%; in assay [2] (setting [8]) it was 4%; in assay [2] (at 50.0 µM), 11%. The growth inhibition is 1% in assay [3] (setting [7]); 10% in assay [3] (setting [8]); 38.1% in assay [3] (at 50.0 µM); 4% in assay [4] (setting [7]); 1% in assay [4] (setting [8]); 3.25% in assay [4] (at 50.0 µM). Moreover, the growth inhibition in assay [5] (setting [7]) is 0%; in assay [5] (setting [8]), -3%; in assay [5] (at 50.0 µM), 47.2%; in assay [6] (setting [7]) it was 4%; in assay [6] (setting [8]), 5%; in assay [6] (at 50.0 µM), 75.7% (active).
With `O=[N+]([O-])/C=C\c1ccc2c(c1)OCO2`, the growth inhibition is 99% (active) in assay [1] (setting [7]); 100% (active) in assay [1] (setting [8]); 99.3% (active) in assay [1] (at 50.0 µM); 100% (active) in assay [2] (setting [7]); 100% (active) in assay [2] (setting [8]); 99.5% (active) in assay [2] (at 50.0 µM). Also, the growth inhibition in assay [3] (setting [7]) is 99% (active); in assay [3] (setting [8]), 99% (active); in assay [3] (at 50.0 µM), 99.5% (active); in assay [4] (setting [7]), 100% (active); in assay [4] (setting [8]) it was 99% (active); in assay [4] (at 50.0 µM), 98.8% (active). Moreover, the growth inhibition in assay [5] (setting [7]) was 100% (active); in assay [5] (setting [8]), 94% (active); in assay [5] (at 50.0 µM) it was 99% (active); in assay [6] (setting [7]), 100% (active); in assay [6] (setting [8]), 100% (active); in assay [6] (at 50.0 µM), 99.5% (active).
Take `CCC1CN1P(=O)(Oc1ccccc1)N1CC1CC` (configuration not stated): the growth inhibition in assay [1] (setting [7]) was -2%; in assay [1] (setting [8]), 15%; in assay [1] (at 50.0 µM), -5.7%; in assay [2] (setting [7]) it was -1%; in assay [2] (setting [8]), -42%; in assay [2] (at 50.0 µM), -17.2%. Further, the growth inhibition is -1% in assay [3] (setting [7]); 2% in assay [3] (setting [8]); -14.8% in assay [3] (at 50.0 µM); -11% in assay [4] (setting [7]); -7% in assay [4] (setting [8]); -16.4% in assay [4] (at 50.0 µM). The growth inhibition was 7% in assay [5] (setting [7]); 52% in assay [5] (setting [8]); 57.5% in assay [5] (at 50.0 µM); -2% in assay [6] (setting [7]); 6% in assay [6] (setting [8]); -20% in assay [6] (at 50.0 µM).
